The text below walks through data of PubChem BioAssay AID590 (National Center for Advancing Translational Sciences (NCATS), 2007).

Among all 59,000 compounds or so, about 6,500 (11%) were called active. Not shown: some 15% with an inconclusive outcome. Cut-off read from the data, not from the text of the source: active = max dye-equivalent concentration above about 10 nM; inconclusive = mostly about 1.1 nM to 9.6 nM; inactive = weaker than that. The list comes from a sample in which actives are over-represented; it also holds similar structures and randomly drawn compounds.

The experiment can be described thus: qHTS Assay for Spectroscopic Profiling in A350 Spectral Region. As to conditions: Compound autofluorescence, 340/450 nm, Alexa 350 dye-equivalents; hits give high values.
`COc1cccc(-c2nc(Nc3ccncc3)c3ccccc3n2)c1`: the max dye-equivalent concentration entry was “inactive”.

As to `COC(=O)C1=C(C)NC(=O)NC1/C=C/c1ccccc1` (stereo unspecified), the max dye-equivalent concentration result was “inactive”.

As for `CN(C)C(=O)c1ccc(-c2cncnc2NC2CCNCC2)cc1`, the max dye-equivalent concentration result is “inactive”.

Consider `COc1ccc(-c2csc(N3CCN(Cc4ccc5c(c4)OCO5)CC3)n2)cc1`, for which the max dye-equivalent concentration entry was “inactive”.

Take `CC(C)c1nc(-c2ccccn2)no1`: the max dye-equivalent concentration result was “inactive”.

Turning to `CC(C)(C)c1csc(NC2=NS(=O)(=O)c3ccccc32)n1`, the max dye-equivalent concentration entry was “inactive”.

Turning to `O=C(CC1OC(=O)c2ccccc21)NC1CCCCC1` (stereo unspecified), the max dye-equivalent concentration result is “inactive”.

Turning to `c1ccc(-c2[nH]ncc2-c2nc3ccccc3[nH]2)cc1`, the max dye-equivalent concentration result was “inactive”.

For the molecule `c1coc(CNc2ncnc3ccccc23)c1`, the max dye-equivalent concentration result was “inactive”.

Regarding `CC1(C)Cc2ccccc2-c2nnc(-c3cccc(O)c3)n21`, the max dye-equivalent concentration result is “inactive”.

As to `COc1cccc(NC(=O)C2CCCN2C(=O)OCc2ccccc2)c1` (stereo unspecified), the max dye-equivalent concentration result is “inactive”.

Turning to `FC(F)(F)c1cc(-c2cccs2)nc(NCc2ccco2)n1`, the max dye-equivalent concentration is 16 nM (active).

For the molecule `Cc1cc(-n2nc(C)cc2C)n2ncc(-c3ccccc3)c2n1`, the max dye-equivalent concentration entry was “inactive”.

On to `COc1cccc(-n2cc3c(c2-c2ccccc2)c(=O)n(C)c(=O)n3C)c1`, for which the max dye-equivalent concentration is 10 nM (active).

Consider `COc1ccc(C(=O)NCc2cn3ccccc3n2)cc1`, for which the max dye-equivalent concentration result is “inactive”.

In the case of `COc1ccc(-c2nn(-c3ccccc3)cc2C(=O)Nc2nc(CC(C)=O)ns2)cc1`, the max dye-equivalent concentration result is “inactive”.

In the case of `COc1ccc(N2CCN(C(=O)CSc3nnc4ncccn34)CC2)cc1`, the max dye-equivalent concentration entry is “inactive”.

`Cc1ccc2cc(C#N)c(SCC(=O)NCC3CCCO3)nc2c1C` (stereo unspecified): the max dye-equivalent concentration entry was “inactive”.

Regarding `CCC(=O)Nc1cccc(NC(=O)CSc2nnnn2C2CCCC2)c1`, the max dye-equivalent concentration result is “inactive”.

In the case of `Cc1nc(NC(=O)CCC(=O)O)sc1C(=O)N(C)C`, the max dye-equivalent concentration entry is “inactive”.

In the case of `c1ccc(CSCCc2ccncc2)cc1`, the max dye-equivalent concentration entry is “inactive”.

In the case of `Cc1csc(NC(=O)CN2CCCCCC2)n1`, the max dye-equivalent concentration entry was “inactive”.

In the case of `Oc1c(CN2CCOCC2)ccc(CN2CCOCC2)c1O`, the max dye-equivalent concentration entry was “inactive”.

`CCOc1cc(-c2nc3cc(C)ccn3c2NCC2CCCO2)ccc1O` (stereo unspecified): the max dye-equivalent concentration was 78 nM (active).

Turning to `C=C(C)COc1ccc(-c2n[nH]c(C)c2-c2ccccc2OC)c(O)c1`, the max dye-equivalent concentration result was “inactive”.

Take `CCS(=O)(=O)n1nc(-c2ccccc2)nc1SCc1ccccc1`: the max dye-equivalent concentration result is “inactive”.

In the case of `CCN(CC)C(=O)c1sc(NC(=O)c2ccco2)c(C#N)c1C`, the max dye-equivalent concentration entry was “inactive”.

`COc1ccccc1-n1cnc2cc(NS(=O)(=O)c3ccccc3)ccc21`: the max dye-equivalent concentration entry was “inactive”.

Take `CC(C)NC(=O)N1CC[C@@]2(CCCN(C(=O)c3cccc(F)c3)C2)C1`: the max dye-equivalent concentration entry is “inactive”.

As for `COc1ccc(CNC(=O)C2CCN(S(=O)(=O)N3CCOCC3)CC2)cc1`, the max dye-equivalent concentration entry is “inactive”.

As to `CC(C)Cc1ccc(S(=O)(=O)N2CCN(C(=O)c3ccco3)CC2)cc1`, the max dye-equivalent concentration result is “inactive”.

Regarding `NC(=O)CSC1=Nc2ccccc2C2=NC(CCC(=O)NCc3ccc(F)cc3)C(=O)N12` (stereo unspecified), the max dye-equivalent concentration is 420 nM (active).

Regarding `CC(=O)N1CCC2(CCCN(c3ncccn3)C2)CC1`, the max dye-equivalent concentration entry was “inactive”.

In the case of `CCCC(=O)Nc1nnc(CC(=O)OCC)s1`, the max dye-equivalent concentration entry is “inactive”.

`O=C(O)c1ccc(NC(=O)C2CCCCC2)cc1`: the max dye-equivalent concentration result was “inactive”.

With `O=C(c1csnn1)N1CCC2(CC1)CN(c1ncccn1)C2`, the max dye-equivalent concentration result is “inactive”.

As to `COc1ccc(C(=O)N2CCC3(CC2)CCN(c2ccccn2)CC3)cc1`, the max dye-equivalent concentration entry was “inactive”.

Turning to `CC(C)NC(=O)N1CCCC2(CCN(C(=O)c3cccn3C)CC2)C1`, the max dye-equivalent concentration entry was “inactive”.

Turning to `COc1ccc(-c2ccnc(SCC(=O)N3CCOCC3)n2)cc1`, the max dye-equivalent concentration is 100 nM (active).

In the case of `O=C(c1cc(C(F)(F)F)cc(C(F)(F)F)c1)N1CCC2(CC1)CN(c1ccncc1)C2`, the max dye-equivalent concentration result is “inactive”.

For `O=C(COC(=O)c1ccc(Oc2ccccc2)cc1)Nc1nnc(-c2ccccc2)o1`, the max dye-equivalent concentration entry is “inactive”.

Turning to `O=C1c2cccc3cccc(c23)N1CN1CCN(c2ccccn2)CC1`, the max dye-equivalent concentration was 16 nM (active).

For `Cn1c(=O)c2c(nc(CN3CCOCC3)n2Cc2ccccc2)n(C)c1=O`, the max dye-equivalent concentration entry was “inactive”.

On to `COc1ccc(C(=O)N2CCC3(CCCN(C(c4ccccc4)c4ccccc4)C3)CC2)cc1`, for which the max dye-equivalent concentration entry was “inactive”.

As to `Cn1c(=O)c(-c2ccccc2)nc2cnc(N3CCNCC3)nc21`, the max dye-equivalent concentration was 320 nM (active).

Take `O=C(Nc1ccc(F)cc1)c1cccnc1N1CCOCC1`: the max dye-equivalent concentration entry was “inactive”.

As to `Nc1nnnn1/N=C/c1cccs1`, the max dye-equivalent concentration entry was “inactive”.

In the case of `CC(N)=NCc1cccc(CN)c1`, the max dye-equivalent concentration result is “inactive”.

Regarding `NC1(C(=O)OCc2ccccc2)CCCC1`, the max dye-equivalent concentration result is “inactive”.

On to `O=C1CSC(=O)N1CCOCCN1C(=O)CSC1=O`, for which the max dye-equivalent concentration result was “inactive”.

Consider `CC(C)c1ccc(N2CC(C(=O)Nc3nccs3)CC2=O)cc1` (stereo unspecified), for which the max dye-equivalent concentration entry was “inactive”.

Consider `Cc1cccc(N(CC(O)CN(C)C)S(=O)(=O)c2ccccc2)c1` (stereo unspecified), for which the max dye-equivalent concentration result is “inactive”.

Take `N#C/C=C1\Sc2ccccc2C(=O)N1CC(=O)N1CCN(S(=O)(=O)c2ccccc2)CC1`: the max dye-equivalent concentration is 15 nM (active).

With `N=c1n(Cc2ccc(Cl)cc2)c2ccccc2n1CC(O)c1ccco1` (stereo unspecified), the max dye-equivalent concentration was 11 nM (active).

In the case of `CC(C)C1Cc2c(sc3c2c(=O)n(-c2ccccc2)c2nncn32)CO1` (stereo unspecified), the max dye-equivalent concentration entry is “inactive”.

With `Cc1cccn2c(=O)c3cc(C(=O)NCc4ccccn4)n(C)c3nc12`, the max dye-equivalent concentration was 170 nM (active).

As to `O=C(NCC12CC3CC(C1)CC(CNC(=O)N1CCCC1)(C3)C2)N1CCCC1`, the max dye-equivalent concentration entry was “inactive”.

For the molecule `COc1ccc2oc(=O)c(C(=O)N3CCCc4ccccc43)cc2c1`, the max dye-equivalent concentration entry was “inactive”.

Take `COc1cc(C(=O)Nc2oc(-c3ccccc3)c(-c3ccccc3)c2C#N)cc(OC)c1OC`: the max dye-equivalent concentration was 11 nM (active).

`CCOC(=O)c1cc(NC(=O)c2cccnc2)cc(C(=O)OCC)c1`: the max dye-equivalent concentration entry is “inactive”.

Turning to `CC(C)(CSc1nncn1/N=C/c1ccco1)NS(=O)(=O)c1ccc(Cl)cc1`, the max dye-equivalent concentration entry is “inactive”.

With `Cc1nc2ccc(NC(=O)N3CCC(c4ccccc4)C3)cc2nc1C` (stereo unspecified), the max dye-equivalent concentration was 410 nM (active).

For `CCOc1ccccc1NC(=O)CCc1ccc(C)o1`, the max dye-equivalent concentration entry was “inactive”.

Regarding `Cn1c(COc2ccc(Cl)cc2)nc2ccccc2c1=O`, the max dye-equivalent concentration entry was “inactive”.

As to `COc1ccccc1CNC(=O)C1CCN(c2nc3ccccc3o2)CC1`, the max dye-equivalent concentration result is “inactive”.

With `NC(=O)COc1ccc2c3c(c(=O)oc2c1)CCCCC3`, the max dye-equivalent concentration was 29 nM (active).

As to `O=C(CCOc1ccccc1)NCc1ccccc1`, the max dye-equivalent concentration entry is “inactive”.

For `O=C1[C@@H]2C(Cc3ccc(O)cc3)NC3(C(=O)Nc4ccc(F)cc43)[C@@H]2C(=O)N1c1ccc(F)cc1` (stereo partly specified), the max dye-equivalent concentration result is “inactive”.

Turning to `COC(=O)c1ccccc1NC(=O)CN(Cc1ccccc1)S(C)(=O)=O`, the max dye-equivalent concentration result is “inactive”.

Regarding `CCOc1cc(-c2noc(CCC(=O)N3CCOCC3)n2)ccc1OC`, the max dye-equivalent concentration entry is “inactive”.

Regarding `O=C(OC1CCOC1=O)c1ccc(-c2nc3ccccc3s2)s1` (stereo unspecified), the max dye-equivalent concentration is 1100 nM (active).
